# Source: PubChem BioAssay AID1159580 (chemical genetic matrix, 2015)
# The campaign covered roughly 5,500 compounds. About 2,000 (36%) were called active. Another 18% or so got no clear call; they are omitted. The list shows a part of the results. Values without a mark were called inactive. No stated cut-off is given here; in the data, active means normalized growth mostly below about 0.91 (no sharp cut-off); inconclusive means no clear call, values can overlap the other calls; inactive means mostly above about 0.92.
# Test: chemical genetic growth profiling, strain panel (AID 1159580);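 further: tested at 20 µM; growth read once vehicle control cultures reached saturation at 30 °C; 1 = growth at the plate median or of vehicle wells; lower values mean less growth of the strain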
# Conditions: growth OD
compound,measurement,setting,value
CC(=O)[C@@]1(O)CCC2C3CCC4=CC(=O)CC[C@]4(C)C3CC[C@@]21C (stereo partly drawn),normalized growth,"S. cerevisiae deletion strains, locus YJR066W, strain TOR1, active compounds read low",0.93
same,normalized growth,"S. cerevisiae deletion strains, locus YKL009W, strain mrt4, active compounds read low",0.995
same,normalized growth,"S. cerevisiae deletion strains, locus YKL068W, active compounds read low",1.01
same,normalized growth,"S. cerevisiae deletion strains, locus YKL085W, strain MDH1 (second series), active compounds read low",1.02
same,normalized growth,"S. cerevisiae deletion strains, locus YKL085W, strain MDH1, active compounds read low",1.02
same,normalized growth,"S. cerevisiae deletion strains, locus YKL160W, strain elf1, active compounds read low",0.997
same,normalized growth,"S. cerevisiae deletion strains, locus YKL190W, strain CNB1, active compounds read low",0.998
same,normalized growth,"S. cerevisiae deletion strains, locus YKR001C, strain vps1, active compounds read low",1.06
same,normalized growth,"S. cerevisiae deletion strains, locus YKR026C, strain gcn3, active compounds read low",0.966
same,normalized growth,"S. cerevisiae deletion strains, locus YKR091W, strain srl3, active compounds read low",0.991
same,normalized growth,"S. cerevisiae deletion strains, locus YLL001W, strain dnm1, active compounds read low",0.98
same,normalized growth,"S. cerevisiae deletion strains, locus YLL026W, active compounds read low",0.994
same,normalized growth,"S. cerevisiae deletion strains, locus YLL041C, strain sdh2, active compounds read low",0.99
same,normalized growth,"S. cerevisiae deletion strains, locus YLR027C, strain aat2, active compounds read low",1
same,normalized growth,"S. cerevisiae deletion strains, locus YLR039C, strain RIC1, active compounds read low",0.841
same,normalized growth,"S. cerevisiae deletion strains, locus YLR058C, strain SHM2, active compounds read low",0.987
same,normalized growth,"S. cerevisiae deletion strains, locus YLR102C, strain apc9, active compounds read low",1.01
same,normalized growth,"S. cerevisiae deletion strains, locus YLR113W, strain HOG1, active compounds read low",0.97
same,normalized growth,"S. cerevisiae deletion strains, locus YLR221C, strain rsa3, active compounds read low",1
same,normalized growth,"S. cerevisiae deletion strains, locus YLR258W, strain gsy2, active compounds read low",0.993
same,normalized growth,"S. cerevisiae deletion strains, locus YLR262C, strain YPT6 (second series), active compounds read low",0.823 (active)
same,normalized growth,"S. cerevisiae deletion strains, locus YLR262C, strain YPT6, active compounds read low",0.805
same,normalized growth,"S. cerevisiae deletion strains, locus YLR268W, strain sec22, active compounds read low",1.01
same,normalized growth,"S. cerevisiae deletion strains, locus YLR320W, strain mms22, active compounds read low",0.939
same,normalized growth,"S. cerevisiae deletion strains, locus YLR330W, strain CHS5, active compounds read low",1
same,normalized growth,"S. cerevisiae deletion strains, locus YLR342W, strain FKS1 (second series), active compounds read low",0.987
same,normalized growth,"S. cerevisiae deletion strains, locus YLR342W, strain FKS1, active compounds read low",0.989
same,normalized growth,"S. cerevisiae deletion strains, locus YLR357W, strain rsc2, active compounds read low",1.01
same,normalized growth,"S. cerevisiae deletion strains, locus YLR370C, strain arc18, active compounds read low",0.984
same,normalized growth,"S. cerevisiae deletion strains, locus YLR371W, strain rom2, active compounds read low",1.01
same,normalized growth,"S. cerevisiae deletion strains, locus YLR384C, strain iki3, active compounds read low",1.01
same,normalized growth,"S. cerevisiae deletion strains, locus YLR418C, strain cdc73, active compounds read low",1.01
same,normalized growth,"S. cerevisiae deletion strains, locus YML016C, strain PPZ1, active compounds read low",0.986
same,normalized growth,"S. cerevisiae deletion strains, locus YML032C, strain rad52, active compounds read low",0.981
same,normalized growth,"S. cerevisiae deletion strains, locus YML120C, strain ndi1, active compounds read low",1.01
same,normalized growth,"S. cerevisiae deletion strains, locus YML124C, strain tub3, active compounds read low",1
same,normalized growth,"S. cerevisiae deletion strains, locus YMR058W, strain fet3, active compounds read low",0.996
same,normalized growth,"S. cerevisiae deletion strains, locus YMR078C, strain ctf18, active compounds read low",0.992
same,normalized growth,"S. cerevisiae deletion strains, locus YMR125W, strain sto1, active compounds read low",0.984
same,normalized growth,"S. cerevisiae deletion strains, locus YMR129W, active compounds read low",0.982
same,normalized growth,"S. cerevisiae deletion strains, locus YMR205C, strain PFK2, active compounds read low",0.957
same,normalized growth,"S. cerevisiae deletion strains, locus YMR223W, strain ubp8, active compounds read low",0.995
same,normalized growth,"S. cerevisiae deletion strains, locus YMR231W, strain pep5, active compounds read low",0.996
same,normalized growth,"S. cerevisiae deletion strains, locus YMR307W, strain GAS1, active compounds read low",0.97
same,normalized growth,"S. cerevisiae deletion strains, locus YNL067W, strain RPL9B, active compounds read low",0.999
same,normalized growth,"S. cerevisiae deletion strains, locus YNL071W, strain lat1, active compounds read low",1
same,normalized growth,"S. cerevisiae deletion strains, locus YNL183C, strain NPR1, active compounds read low",0.907
same,normalized growth,"S. cerevisiae deletion strains, locus YNL209W, strain ssb2, active compounds read low",0.995
same,normalized growth,"S. cerevisiae deletion strains, locus YNL233W, strain BNI4, active compounds read low",1
same,normalized growth,"S. cerevisiae deletion strains, locus YNL248C, strain rpa49, active compounds read low",0.999
same,normalized growth,"S. cerevisiae deletion strains, locus YNL250W, strain rad50, active compounds read low",1.01
same,normalized growth,"S. cerevisiae deletion strains, locus YNL271C, strain bni1, active compounds read low",1
same,normalized growth,"S. cerevisiae deletion strains, locus YNL298W, strain CLA4, active compounds read low",1.01
same,normalized growth,"S. cerevisiae deletion strains, locus YNL307C, strain MCK1, active compounds read low",1.01
same,normalized growth,"S. cerevisiae deletion strains, locus YNL322C, strain KRE1 (second series), active compounds read low",0.996
same,normalized growth,"S. cerevisiae deletion strains, locus YNL322C, strain KRE1, active compounds read low",0.994
same,normalized growth,"S. cerevisiae deletion strains, locus YNR049C, strain mso1, active compounds read low",0.988
same,normalized growth,"S. cerevisiae deletion strains, locus YNR052C, strain pop2, active compounds read low",1
same,normalized growth,"S. cerevisiae deletion strains, locus YOL012C, strain htz1",0.769
same,normalized growth,"S. cerevisiae deletion strains, locus YOL147C, strain pex11, active compounds read low",1.01
same,normalized growth,"S. cerevisiae deletion strains, locus YOR001W, strain rrp6, active compounds read low",1
same,normalized growth,"S. cerevisiae deletion strains, locus YOR061W, strain CKA2, active compounds read low",0.993
same,normalized growth,"S. cerevisiae deletion strains, locus YOR069W, strain VPS5, active compounds read low",0.996
same,normalized growth,"S. cerevisiae deletion strains, locus YOR070C, strain gyp1, active compounds read low",0.994
same,normalized growth,"S. cerevisiae deletion strains, locus YOR080W, strain dia2, active compounds read low",0.991
same,normalized growth,"S. cerevisiae deletion strains, locus YOR083W, strain WHI5, active compounds read low",1
same,normalized growth,"S. cerevisiae deletion strains, locus YOR106W, strain vam3, active compounds read low",1.02
same,normalized growth,"S. cerevisiae deletion strains, locus YOR136W, strain idh2, active compounds read low",1.01
same,normalized growth,"S. cerevisiae deletion strains, locus YOR144C, strain elg1, active compounds read low",1
same,normalized growth,"S. cerevisiae deletion strains, locus YOR184W, strain ser1, active compounds read low",0.943
same,normalized growth,"S. cerevisiae deletion strains, locus YOR231W, strain MKK1, active compounds read low",0.965
same,normalized growth,"S. cerevisiae deletion strains, locus YOR265W, strain rbl2, active compounds read low",1
same,normalized growth,"S. cerevisiae deletion strains, locus YOR270C, strain vph1, active compounds read low",0.974
same,normalized growth,"S. cerevisiae deletion strains, locus YOR290C, strain snf2, active compounds read low",0.953
same,normalized growth,"S. cerevisiae deletion strains, locus YOR316C, strain cot1, active compounds read low",1
same,normalized growth,"S. cerevisiae deletion strains, locus YPL051W, strain arl3, active compounds read low",0.995
same,normalized growth,"S. cerevisiae deletion strains, locus YPL055C, strain LGE1, active compounds read low",1.02
same,normalized growth,"S. cerevisiae deletion strains, locus YPL078C, strain atp4, active compounds read low",0.997
same,normalized growth,"S. cerevisiae deletion strains, locus YPL106C, strain sse1, active compounds read low",1.02
same,normalized growth,"S. cerevisiae deletion strains, locus YPL240C, strain hsp82, active compounds read low",0.987
same,normalized growth,"S. cerevisiae deletion strains, locus YPL241C, strain CIN2, active compounds read low",0.995
same,normalized growth,"S. cerevisiae deletion strains, locus YPL256C, strain CLN2, active compounds read low",0.96
same,normalized growth,"S. cerevisiae deletion strains, locus YPR119W, strain clb2, active compounds read low",1
same,normalized growth,"S. cerevisiae deletion strains, locus YPR141C, strain kar3, active compounds read low",0.992
same,normalized growth,"S. cerevisiae deletion strains, locus YPR163C, strain tif3, active compounds read low",0.998
same,normalized growth,"S. cerevisiae deletion strains, locus YPR167C, strain met16, active compounds read low",1
same,normalized growth,"S. cerevisiae deletion strains, strain wtn01, active compounds read low",1.05
same,normalized growth,"S. cerevisiae strains, strain wild type, active compounds read low",0.991
